# Compounds with a hit are over-represented: about 7.9% of the library has one in this group of screens.
# Marburg entry inh: inhibitors of Marburg virus binding or cell entry. 300,000 tested, 1.8% active. Potency, µM (series often up to 37.8 µM), for inactives: at the top dose activity change, negative = inhibition, hits mostly inhibitors. Marburg virus pseudotyped entry inhibition, cell reporter; calls by dose curve; tested in HEK293 cells; also: potency is read from the fitted curve at half-maximal effect
# HCMV antiviral: human cytomegalovirus inhibition. HFF cells, HCMV-luciferase reporter, 72 h; active compounds read low. activity change, negative = inhibition, % at 57.5 µM. 410,000 tested, 4.5% active. AID 1259415; in the data active = activity change below about -60%; inconclusive = no clear call, values can overlap the other calls; inactive = above about -39%
#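 Two-dose cell screen: HFF monolayers treated with compounds and infected with luciferase-expressing HCMV at 1 PFU/cell, 72 h at 37C, then lysed for luciferase measurement.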
# FMDV inh: blocks foot and mouth disease virus. FMDV antiviral cell-based qHTS. Potency, µM (titrated, usually from 57.9 µM), for inactives: at the highest dose activity change, negative = inhibition, usual class: inhibitors. 410,000 tested, 1.2% active. AID 1159524; calls by dose curve; tested in HEK293T cells; also: read-out not given here; potency is read from the fitted curve at half-maximal effect; nearly all actives have a fitted effect of over 45% in size
# HCV inh: blocks hepatitis C virus | Huh7.5.1 HCVcc-Cre infection, luciferase reporter, 44 h | Potency, µM (top dose mostly 41.8 µM), without a hit: at the highest dose activity change, negative = inhibition, hits mostly inhibitors | 340,000 tested, 3.4% active; active = well fitted inhibition curve with a large enough effect; inconclusive = small, poorly fitted or top-dose-only effect, or another doubt; inactive = no such curve, though single readings can be large or run the other way; also: potency is read from the fitted curve at half-maximal effect
#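 Luciferase read-out (15 sec integration) after a 15 min room-temperature substrate step quantifies HCVcc-Cre infection. Cells, 1,000 per well, had compound added 4 h post-plating, then virus at ~0.5 moi, and were cultured 44 h.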
# LASV entry inh: blocks Lassa virus binding to or entry into cells. Lassa virus pseudotype entry inhibition, cell reporter. Potency, µM (series often up to 37.9 µM), for inactives: at the top dose activity change, negative = inhibition, actives largely listed as inhibitors. 300,000 tested, 1.2% active. AID 540256; calls by dose curve; tested in HEK293 cells; also: potency is read from the fitted curve at half-maximal effect; nearly all actives have a fitted effect of over 50% in size
# * hit, by the source's call; ? = inconclusive; / = no result shown; [ ] = another dose, or the depositor's remark. % is scaled to controls: 0 for no effect and ±100 for the full control effect.
SMILES,Marburg entry inh,HCMV antiviral,FMDV inh,HCV inh,LASV entry inh
COc1ccccc1/C=C/C(=O)/C=C/c1ccccc1O,?,-98.0*,27.8%,?,?
COc1ccc(N=Nc2cc(C)ccc2O)cc1,/,5.5,-25.3%,?,/
CCc1ccc(-n2c(=O)c3c4c(sc3n(CC(=O)N3CCCCC3CC)c2=O)CCC4)cc1 (stereo not given),?,-30.7,?,/,-0.3%[46.1 µM]
O=C(Nc1nc2ccccc2n1CCN1CCOCC1)c1ccccc1,-8.4%,5.2,-20.0%,-16.6%,-14.6%
COCCNC(C)(CCCCC(=O)O)c1nnnn1-c1c(C)cccc1Cl (stereo not given),/,-9.0,/,/,/
CCN1C(C(=O)c2ccccc2)=C(OC(=O)c2ccc(Cl)cc2)c2ccccc2S1(=O)=O,-4.9%[46.1 µM],-77.1*,-1.9%,/,7.1%[46.1 µM]
COCc1cc(=O)[nH]c(-c2ccccc2)n1,13.2%,29.0,-15.5%,6.2%,-1.6%
CC(C)CC(=O)Nc1ccc(Oc2ccc(NC(=O)CC(C)C)cc2)cc1,-4.5%,3.5,-12.8%,-4.2%,-4.2%
C(=N\Nc1nc(-c2ccccc2)cs1)/c1ccco1,?,119.2,-19.9%,?,?
CN(C)S(=O)(=O)Nc1ccccc1F,7.7%[46.1 µM],-13.1,-9.6%,-1.2%,-0.6%
CCCc1cc(C(=O)N2CCCC(C(=O)c3cccc4ccccc34)C2)n(C)n1 (stereo not given),/,0.0,-13.6%,?,/
CCOC(=O)c1oc2ccc(CNC3CCCCC3)c(Cl)c2c1C,7.3µM*,-1.3,/,?,?
CCN1C(=NCc2ccc(OC)cc2)NC(c2cccc(C(F)(F)F)c2)C(C(=O)OC)=C1C (stereo not given),13.4%[14.2 µM],/,/,/,/
CCOC(=O)C1(Cc2ccccc2C(F)(F)F)CCN(C2CCCC2)CC1,7.94µM*,6.6,-12.6%,-22.4%,?
OC(COc1c(F)cc(Br)cc1F)CN1CCc2ccccc2C1 (stereo not given),/,89.2,-17.1%,2.1%,/
CCCCCCCC(=O)N[C@H]1CC[C@@]23CCCN2C(=O)CCC[C@H]3[C@H]1Cc1ccccc1,/,1.5,/,/,/
COc1ccc(N2CCN(C3CCCN(C(=O)C4=C(C)OCCO4)C3)CC2)cc1 (stereo not given),1.7%,6.2,0.0%,24.5%,16.3%
COc1cc(NC(=O)c2ccccc2F)c(OC)cc1NC(=O)CN1CCCCC1,?,-6.0,13.8%,?,4.3%
CC(C)C(=O)N1CCN(c2ccc(NC(=O)c3ccc4c(c3)OCCO4)cc2Cl)CC1,6.51µM*,-80.3*,11.2µM*,12.6µM*,25.9µM*
CCOC(=O)C1(Cc2ccccc2C(F)(F)F)CCN(C2CCSC2)CC1 (stereo not given),-5.7%[46.1 µM],?,-28.2%,-0.8%,-14.5%
O=C(c1ccc(Cl)cc1)C1CCCN(Cc2cnn(-c3ccccc3)c2)C1 (stereo not given),5.62µM*,-1.8,-26.1%,22.4µM*,-25.5%
CCCCN1C(=O)N(c2ccc(Br)cc2)C(=O)C1c1nnnn1-c1c(C)cccc1Cl (stereo not given),/,-13.4,/,/,/
COc1ccc(CN2CC(C(=O)NCc3cccc(OC)c3)CC2=O)cc1 (stereo not given),-10.6%,-105.4*,-11.2%,-22.8%,2.1%
O=C(CN1CCN(c2ccccn2)CC1)Nc1ccc([N+](=O)[O-])cc1C(=O)Nc1ccccc1F,?,5.8,?,11.2µM*,?
CN(C)CCCNS(=O)(=O)c1ccc(N2CCN(Cc3ccc4c(c3)OCO4)CC2)c([N+](=O)[O-])c1,?,-37.6,-19.5%,5.62µM*,?
SMILES,Marburg entry inh,HCMV antiviral,FMDV inh,HCV inh,LASV entry inh
COc1ccc(-c2cc(C(=O)N3CCN(c4ccccc4)CC3)c3ccccc3n2)cc1OC,?,133.3,-8.0%,?,4.47µM*
COc1ccc(C(=O)Nc2ccc3oc(-c4cccc(Cl)c4)cc(=O)c3c2O)cc1,/,-67.5*,-14.4%,?,/
Cc1ccc(-n2nc(C)cc2NC(=O)COc2cc(C)cc3oc(=O)c4c(c23)CCC4)cc1,?,7.2,-21.4%,7.08µM*,-17.4%
COc1ccc(N2C(=O)c3ccccc3NC(=O)C2C(=O)Nc2ccc3c(c2)OCCO3)cc1 (stereo not given),/,35.2,24.7%,/,/
CCCSc1ncc(Cl)c(C(=O)Nc2ccc(S(=O)(=O)N3CCCCC3C)cc2)n1 (stereo not given),?,-14.7,2.9%,/,?
C[n+]1ccccc1/C=C/c1ccc([N+](=O)[O-])cc1,1.7%[46.1 µM],-34.7,-2.5%,10µM*,8.3%[46.1 µM]
Cc1c(C(=O)NCc2ccc([N+](=O)[O-])cc2)sc(=O)n1Cc1ccc(-c2ccccc2)cc1,/,-84.2*,-24.8%,/,/
COc1ccccc1-n1cc(-c2ccccc2)[nH]c1=S,/,1.2,?,-14.5%,/
CCOC(=O)N1C(=O)[C@](c2ccc(Cl)cc2)(C(C)C)N1C(=O)OCC,/,-90.0*,28.2µM*,12.9%,/
Cc1nn(C)cc1CN1CCCC(C(=O)c2ccc(-c3ccccc3)cc2)C1 (stereo not given),?,-66.1*,?,4.47µM*,?
CC(C)c1ccc(OCc2ccc(C(=O)N(C)C)o2)cc1,?,54.8,-4.7%,-7.6%,?
CCN(C(=O)COC(=O)CNC(=O)c1ccc(C)cc1)c1c(N)n(Cc2ccccc2)c(=O)[nH]c1=O,/,0.0,-11.7%,21.2%,/
CCOc1ccc(/C=N/Nc2ccc(Cl)nn2)c(O)c1,2.2%[46.1 µM],-81.8*,15.7%,-19.0%,11.7%
COc1ccc(S(=O)(=O)c2c(Nc3c(C)cccc3C)sc(C(=O)c3ccc4c(c3)OCO4)c2N)cc1,/,-87.4*,10.9%,/,?
COC(C[C@@H](O)[C@@H](C)[C@@H](O)COCc1ccccc1)OC,/,14.5,-16.3%,10.4%,/
CC(OC(=O)Cc1cccc(C(F)(F)F)c1)C(=O)Nc1ccc(Cl)cn1 (stereo not given),9.4%,10.9,-17.2%,7.1%,12.4%
Cc1cc(NN=Cc2ccccn2)nc2ccccc12,/,-100.2*,/,/,/
Cc1ccc(S(=O)(=O)Nc2ccc(S(=O)(=O)N3CCOCC3)cc2)cc1[N+](=O)[O-],?,-9.9,34.1%,-0.8%,1.9%
Cc1cc(C)cc(C(=O)N2CC(=O)Nc3ccccc32)c1,?,-80.6*,-7.0%,-22.4%,?
CN(c1ccccc1)S(=O)(=O)c1cccc(NC(=O)C2CC(=O)N(Cc3ccccc3)C2)c1 (stereo not given),/,-27.6,?,12.6µM*,/
Cc1csc(NC(=O)CSc2nnc(-c3ccco3)n2C)n1,0.5%,10.8,-1.1%,9.2%,9.7%
Cc1cccc2sc(N(CCCN(C)C)C(=O)c3ccc(S(=O)(=O)N4CCc5ccccc5C4)cc3)nc12,?,-99.6*,-16.6%,-9.5%,?
COc1ccc(-c2nc(NC(=O)c3[nH]c(C)c(C(C)=O)c3C)sc2C)cc1,?,14.1,?,1µM*,-2.2%
Cc1ccc2nc(-c3cc(-c4ccccc4)no3)cn2c1,?,5.4,-48.4%,-2.0%,0.891µM*
c1ccn2cc(-c3ccc4c(c3)OCCO4)nc2c1,/,?,-59.6%,-9.0%,/
Nc1nn(-c2ccccc2)c(N)c1N=Nc1cccc(F)c1,/,95.0,43.3%,?,/
Cc1cccc(C(=O)NCC2Cc3cc(F)cc(-c4cnccn4)c3O2)n1 (stereo not given),/,/,-15.0%,/,/
